In PubChem BioAssay (NCI) one finds growth inhibition data, which are given here for 21 compounds.

Assay [1] is described as follows: NCI Yeast Anticancer Drug Screen. Data for the rad50 strain (AID 155).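 Further: 0% = growth of vehicle-only cultures of the same strain.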 The settings on record: S. cerevisiae rad50 strain growth inhibition; at 50.0 µM; stronger effect = higher value. The gist of the method: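 Vehicle-treated cultures provide the reference for the growth inhibition reported for compound-exposed, repair-deficient yeast.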
A short description of assay [2]: NCI Yeast Anticancer Drug Screen. Data for the mec2-1 strain (AID 157). The following applies: S. cerevisiae mec2-1 strain, at 50.0 µM, stronger effect = higher value. The essentials:
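Vehicle-treated cultures served as reference for growth inhibition of compound-exposed mec2-1 yeast.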

A short description of assay [3]: NCI Yeast Anticancer Drug Screen. Data for the sgs1 mgt1 strain (AID 161).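 Further: 0% = growth of cultures given vehicle only.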 The settings on record: S. cerevisiae sgs1 mgt1 strain, at 50.0 µM, stronger effect = higher value. The essentials: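 Mutant yeast exposed to compound; growth scored against vehicle-only wells.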
A short description of assay [4]: NCI Yeast Anticancer Drug Screen. Data for the cln2 rad14 strain (AID 165).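 Further: 0% = growth equal to vehicle treated cultures.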 The settings on record: S. cerevisiae cln2 rad14 strain, at 50.0 µM, stronger effect = higher value. The essentials: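 Each compound was tested on cln2 rad14 yeast. Inhibition of growth was calculated against vehicle-exposed controls.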
Assay [5] in a line: NCI Yeast Anticancer Drug Screen. Data for the bub3 strain (AID 167). The following applies: S. cerevisiae bub3 mutant strain, at 50.0 µM, stronger effect = higher value. The gist of the method:
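Mutant yeast screening strain plus compound; vehicle-treated cultures serve as the 0% inhibition reference.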

Assay [6] in a line: NCI Yeast Anticancer Drug Screen. Data for the mlh1 rad18 strain (AID 175). The following applies: S. cerevisiae mlh1 rad18 strain growth inhibition; at 50.0 µM; stronger effect = higher value. The essentials:
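Vehicle-treated cultures served as the reference for growth inhibition in a yeast strain carrying DNA damage repair alterations exposed to each compound.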

About 79,000 compounds went through this panel and 15% of them were active in at least one assay; those are over-represented in the sample as a whole. Unmarked numbers belong to inactive results. Active and inactive are the calls of the source. No stated cut-off is given here; in the data, active means growth inhibition above about 70%; inactive means the rest.

In the case of `C/C=C(\C)c1cc(O)c(C)c2c1Oc1cc(O)c(Cl)c(C)c1C(=O)O2`, the growth inhibition in assay [1] was 92.5% (active); in assay [2], 94.8% (active); in assay [3] it was 93.9% (active); in assay [4], 92.3% (active); in assay [5] it was 93.5% (active); in assay [6] it was 92.5% (active).
For the compound `COC(=O)C(Cc1c[nH]c2ccccc12)NP(=O)(O)OCC1OC(n2cc(F)c(=O)[nH]c2=O)CC1O` (stereo unspecified), the growth inhibition was -31.4% in assay [1]; -17.1% in assay [2]; -38.5% in assay [3]; -9.2% in assay [4]; -24.7% in assay [5]; -16.1% in assay [6].
On to `CCC(CC)(Cc1ccccc1)C(=O)O`, for which the growth inhibition in assay [1] is 9.65%; in assay [2] it was -17.7%; in assay [3], 12.7%; in assay [4], 1.65%; in assay [5], 11.7%; in assay [6], 36.4%.
As for `CC(=O)CC(=O)OC(C)OC(=O)CC(C)=O`, the growth inhibition in assay [1] is -2.1%; in assay [2], -13.4%; in assay [3], -11.4%; in assay [4] it was -2.5%; in assay [5] it was -0.7%; in assay [6], 0.25%.
Take `COc1ccc(C(=O)Nc2ccccc2)cc1`: the growth inhibition in assay [1] was 7.45%; in assay [2], 8.7%; in assay [3] it was -0.3%; in assay [4] it was 6.25%; in assay [5] it was -1.2%; in assay [6] it was -4.65%.
In the case of `CC(O)C12OC1CC1C3CC4OC45CC(O)CCC5(C)C3CCC12C` (stereo unspecified), the growth inhibition in assay [1] is 36.5%; in assay [2], 20.6%; in assay [3] it was 38.7%; in assay [4], 31.1%; in assay [5] it was 36.9%; in assay [6], 9.1%.
For the compound `N=C(N)n1[nH]c2c(c1=O)CCCC2`, the growth inhibition is 5.6% in assay [1]; 6.75% in assay [2]; -12.1% in assay [3]; 6.25% in assay [4]; 2.85% in assay [5]; -19.4% in assay [6].
With `CN(C)Cc1cc(C(=O)/C=C/c2ccc(Cl)cc2)cc(CN(C)C)c1O`, the growth inhibition in assay [1] is -27.6%; in assay [2], -22.1%; in assay [3], -20.9%; in assay [4], -44.2%; in assay [5] it was 1.2%; in assay [6] it was -18.1%.
As for `COc1ccc(N2N=NN(C(C)C)/C2=C(/Cl)c2nnnn2-c2ccc(OC)cc2)cc1`, the growth inhibition was 25.8% in assay [1]; 42.9% in assay [2]; 33.8% in assay [3]; 19.1% in assay [4]; 24.9% in assay [5]; 39.3% in assay [6].
As for `FS(F)(F)(F)(F)c1cccc(NC(=S)SCc2ccc3c(c2)OCO3)c1`, the growth inhibition is 97.6% (active) in assay [1]; 99% (active) in assay [2]; 98.8% (active) in assay [3]; 99.3% (active) in assay [4]; 98.8% (active) in assay [5]; 98.3% (active) in assay [6].
On to `Cn1c2ccccc2c2nnc(N/N=C/c3cccnc3)nc21`, for which the growth inhibition is -39.1% in assay [1]; -36.5% in assay [2]; -17.4% in assay [3]; -44.6% in assay [4]; -5.05% in assay [5]; -5.7% in assay [6].
Consider `COC1CCC(/C(C#N)=C/C2CCC(N(C)C)CC2)CC1` (stereo unspecified), for which the growth inhibition was 12.9% in assay [1]; 16.2% in assay [2]; 20.9% in assay [3]; 10.6% in assay [4]; 9.85% in assay [5]; 18.6% in assay [6].
Regarding `Cc1nn(-c2ccccc2)c2c1N=C(C(=O)O)CC(c1ccccc1)=N2`, the growth inhibition in assay [1] was 18.7%; in assay [2], 25.9%; in assay [3], 23.9%; in assay [4] it was 28.1%; in assay [5], 16.7%; in assay [6] it was 13.8%.
For the compound `CC(=O)NC(Cc1c[nH]c2ccccc12)C(=O)O` (stereo unspecified), the growth inhibition in assay [1] was -21.4%; in assay [2], -37.8%; in assay [3] it was -30.6%; in assay [4] it was -23.4%; in assay [5], -35.8%; in assay [6] it was -5.65%.
`COC(=O)c1c(C(=O)OC)c(C(c2ccccc2)c2ccccc2)n(-c2ccccc2)c1Cl`: the growth inhibition is -17.6% in assay [1]; -21.1% in assay [2]; 0.6% in assay [3]; 0.65% in assay [4]; -18.3% in assay [5]; 1.2% in assay [6].
For the compound `NC(=O)C(=CNc1nc(-c2ccc(Cl)c(Cl)c2)cs1)C(N)=O`, the growth inhibition is -53.9% in assay [1]; -45.1% in assay [2]; -29.4% in assay [3]; -17.2% in assay [4]; -6.5% in assay [5]; -8.25% in assay [6].
`CC(O)CN(CC(C)O)S(=O)(=O)c1ccc(N)cc1` (stereo unspecified): the growth inhibition in assay [1] is -9.15%; in assay [2], -14.2%; in assay [3], -0.45%; in assay [4] it was -9.3%; in assay [5], 13.8%; in assay [6] it was -2%.
As for `COC(=O)C(=O)/C(=C\N1C(=O)CC(=O)NC1=S)C(=O)c1ccc([N+](=O)[O-])cc1`, the growth inhibition was 17.9% in assay [1]; -0.4% in assay [2]; 9.6% in assay [3]; 1.5% in assay [4]; -5.25% in assay [5]; 6% in assay [6].
Turning to `CCN(CC)CCNc1ccccc1`, the growth inhibition in assay [1] is -0.45%; in assay [2], -13%; in assay [3], -8.55%; in assay [4] it was -48.4%; in assay [5] it was -4.9%; in assay [6], 14.7%.
In the case of `COC(=O)C(Cc1ccccc1)NCCN` (stereo unspecified), the growth inhibition in assay [1] was -0.1%; in assay [2] it was 7.4%; in assay [3] it was -3.9%; in assay [4] it was -17%; in assay [5] it was -5.95%; in assay [6], 2.1%.
Turning to `CC(=O)OCc1cn(S(=O)(=O)c2ccc(C)cc2)cn1`, the growth inhibition in assay [1] is 17.9%; in assay [2] it was -2.45%; in assay [3] it was 19.1%; in assay [4], -2.65%; in assay [5] it was 11.6%; in assay [6] it was -51.9%.
